Cytotoxicity call data for 65 compounds are collected here from the antibiotic and cytotoxicity screens of Wong et al. (2023).

In all, about 39,000 compounds went through this assay and about 3,300 (8.5%) were called active. What follows is part of a selection rich in actives, with near analogues and random picks from the rest.

In this assay the test system is HepG2. In words: cytotoxicity call (relative viability < 0.9). The following applies: 10 µM.
Take `O=C(ON1C(=O)CCC1=O)c1ccccc1`: the cytotoxicity call is “inactive”.

In the case of `COc1ccc(-c2coc3cc(O)ccc3c2=O)c(OC)c1OC`, the cytotoxicity call is “inactive”.

Consider `C[C@@H]1CCCCO[C@H](CN(C)CC2CCCCC2)[C@H](C)CN([C@H](C)CO)C(=O)c2cc(NC(=O)c3ccccc3)ccc2O1`, for which the cytotoxicity call is “active”.

Take `C[C@H]1CN([C@@H](C)CO)C(=O)c2cc(NC(=O)Nc3ccc(F)cc3)ccc2O[C@H]1CN(C)Cc1ccc(-c2ccccc2)cc1`: the cytotoxicity call is “inactive”.

As for `COc1cccc2c1C(=O)c1c(O)c3c(c(O)c1C2=O)C[C@@](O)(C(=O)CO)C[C@@H]3O[C@H]1C[C@H](N)[C@H](O)[C@H](C)O1`, the cytotoxicity call is “active”.

Take `COC(=O)[C@@H](C)N(C#N)c1nc(C)cc(C)n1`: the cytotoxicity call is “inactive”.

`C[C@@H]1CCCCO[C@@H](CN(C)C(=O)Nc2ccc3c(c2)OCO3)[C@@H](C)CN([C@@H](C)CO)C(=O)c2cc(NC(=O)NC3CCCCC3)ccc2O1`: the cytotoxicity call is “inactive”.

For the compound `C[C@@H]1CCCCO[C@@H](CN(C)Cc2ccc(C(=O)O)cc2)[C@H](C)CN([C@H](C)CO)C(=O)c2cc(NC(=O)Cc3ccccc3)ccc2O1`, the cytotoxicity call is “inactive”.

Regarding `CCN(CC)CCN(Cc1ccc(-c2ccc(C(F)(F)F)cc2)cc1)C(=O)Cn1c(SCc2ccc(F)cc2)nc(=O)c2c1CCC2`, the cytotoxicity call is “active”.

As for `C[C@@H]1CCCCO[C@@H](CN(C)C(=O)Nc2ccc(C(F)(F)F)cc2)[C@H](C)CN([C@@H](C)CO)C(=O)c2cc(NC(=O)Cc3ccccc3)ccc2O1`, the cytotoxicity call is “inactive”.

`Cc1noc(C)c1S(=O)(=O)Nc1ccc2c(c1)C(=O)N([C@H](C)CO)C[C@H](C)[C@H](CN(C)CC1CC1)O2`: the cytotoxicity call is “inactive”.

With `CCS(=O)(=O)N1CC[C@]2(CC1)CN([C@@H](CO)c1[nH]c3cc(ccc3c12)OC)C(=O)Cc1ccccn1`, the cytotoxicity call was “inactive”.

`COc1cc([C@@H](O)CO)ccc1OS(=O)(=O)O`: the cytotoxicity call was “inactive”.

Regarding `COc1ccc(NC(=O)Nc2ccc3c(c2)C(=O)N([C@H](C)CO)C[C@@H](C)[C@H](CN(C)CC2CC2)OCCCC[C@H](C)O3)cc1`, the cytotoxicity call is “inactive”.

As to `C[C@@H]1CN([C@@H](C)CO)C(=O)c2cccc(NC(=O)c3ccncc3)c2O[C@@H]1CN(C)Cc1ccc(Oc2ccccc2)cc1`, the cytotoxicity call was “inactive”.

Take `Cn1c(=O)c(=O)n(C)c2cc(S(=O)(=O)N3CCOCC3)ccc21`: the cytotoxicity call was “inactive”.

Consider `C[C@H]1CN([C@@H](C)CO)C(=O)Cc2cc(NC(=O)Nc3ccc(C(F)(F)F)cc3)ccc2O[C@H]1CN(C)Cc1ccc(Cl)c(Cl)c1`, for which the cytotoxicity call is “active”.

Take `CC12C=CC(=O)C=C1CCC1C2C(=O)CC2(C)C1CCC2(O)C(=O)CO` (stereo not given): the cytotoxicity call was “inactive”.

As for `COCCC(=O)N1C[C@H]2CN(c3cnn(C)c3)C(=O)[C@@H]2C1`, the cytotoxicity call was “inactive”.

Consider `CCOc1ccccc1OCCNC(C)Cc1ccc(OC)c(S(N)(=O)=O)c1.Cl` (stereo not given), for which the cytotoxicity call is “inactive”.

For the compound `C[C@@H]1CN([C@H](C)CO)C(=O)c2cc(NC(=O)Nc3cccc4ccccc34)ccc2O[C@@H](C)CCCCO[C@H]1CN(C)S(=O)(=O)c1ccccc1`, the cytotoxicity call was “inactive”.

Turning to `C[C@@H]1CCCCO[C@@H](CN(C)S(=O)(=O)c2ccc(Cl)cc2)[C@H](C)CN([C@@H](C)CO)C(=O)c2cc(NC(=O)CCC(F)(F)F)ccc2O1`, the cytotoxicity call is “active”.

Turning to `CC(C)NC(=O)Nc1ccc2c(c1)C(=O)N(C)[C@H]1CC[C@H](CC(=O)NCc3ccc(F)cc3)O[C@@H]1CO2`, the cytotoxicity call is “inactive”.

With `CO[C@H]1O[C@H](CO)[C@@H](OC(=O)Nc2ccccc2)[C@@H]2OC(=O)[C@@H](Cc3ccc4ccccc4c3)C/C=C/C[C@H](Cc3ccc4ccccc4c3)C(=O)O[C@@H]12`, the cytotoxicity call is “inactive”.

On to `COc1ccc2c(c1)C(=O)C(=O)N2`, for which the cytotoxicity call was “inactive”.

For the compound `C[C@@H]1CN([C@@H](C)CO)C(=O)c2cc(NC(=O)Cc3cn(C)c4ccccc34)ccc2O[C@H]1CN(C)Cc1ccc(-c2ccccc2)cc1`, the cytotoxicity call was “inactive”.

`CN(C)c1ccc(C(=C2C=CC(=[N+](C)C)C=C2)c2ccc(N(C)C)cc2)cc1.[Cl-]`: the cytotoxicity call is “active”.

Take `C[C@H](CO)N1C[C@H](C)[C@@H](CN(C)C(=O)Nc2ccc(C(F)(F)F)cc2)OCCCC[C@H](C)Oc2ccc(NS(=O)(=O)c3cccs3)cc2C1=O`: the cytotoxicity call is “active”.

As for `CC(=O)N(C[C@@H](O)CO)c1c(I)c(C(=O)NC[C@@H](O)CO)c(I)c(C(=O)NC[C@@H](O)CO)c1I`, the cytotoxicity call was “inactive”.

On to `COc1ccc(CN(C)C[C@H]2OCCCC[C@H](C)Oc3ccc(NS(=O)(=O)c4ccc(Cl)cc4)cc3C(=O)N([C@@H](C)CO)C[C@H]2C)cc1`, for which the cytotoxicity call is “inactive”.

With `COc1ccc(NC(=O)Nc2ccc3c(c2)C(=O)N([C@@H](C)CO)C[C@@H](C)[C@@H](CN(C)S(=O)(=O)c2ccc(C)cc2)OCCCC[C@H](C)O3)cc1`, the cytotoxicity call was “inactive”.

Turning to `COc1ccc(S(=O)(=O)N(C)C)cc1`, the cytotoxicity call was “inactive”.

As to `COc1ccc(NC(=O)N(C)C[C@@H]2Oc3ccc(NC(=O)C4CC4)cc3C(=O)N([C@H](C)CO)C[C@@H]2C)cc1`, the cytotoxicity call was “inactive”.

In the case of `C[C@@H]1CN([C@@H](C)CO)C(=O)c2cc(NC(=O)C3CCCCC3)ccc2O[C@@H](C)CCCCO[C@H]1CN(C)C(=O)C1CCCCC1`, the cytotoxicity call is “inactive”.

Regarding `C[C@@H]1CN([C@H](C)CO)C(=O)c2cccc(NC(=O)c3ccc(-c4nccs4)cc3)c2O[C@H]1CN(C)C(=O)Nc1ccc2c(c1)OCO2`, the cytotoxicity call is “inactive”.

Take `C[C@H]1CCCCO[C@@H](CN(C)C(=O)Nc2cccc3ccccc23)[C@@H](C)CN([C@@H](C)CO)C(=O)c2cc(NC(=O)c3ccncc3)ccc2O1`: the cytotoxicity call is “inactive”.

Consider `CC(=O)[C@]1(N)Cc2c(O)c3c(c(O)c2[C@@H](O[C@H]2C[C@H](O)[C@H](O)CO2)C1)C(=O)c1ccccc1C3=O`, for which the cytotoxicity call was “active”.

For the compound `C[C@@H]1CN([C@@H](C)CO)C(=O)c2cc(NC(=O)Cc3cn(C)c4ccccc34)ccc2O[C@@H]1CN(C)C(=O)Nc1cccc2ccccc12`, the cytotoxicity call is “active”.

For `CC(C)=CCCC(C)=CCO`, the cytotoxicity call is “active”.

For `COc1ccnc(N)c1`, the cytotoxicity call is “inactive”.

Regarding `Nc1ccc(Cl)nn1`, the cytotoxicity call is “inactive”.

On to `O=C(C[C@H]1CC[C@H]2[C@@H](COC[C@@H](O)CN2S(=O)(=O)c2ccc(Cl)cc2)O1)NCc1ccncn1`, for which the cytotoxicity call was “inactive”.

For the compound `C[C@@H]1CN([C@@H](C)CO)C(=O)c2cc(NS(=O)(=O)c3cn(C)cn3)ccc2O[C@H]1CN(C)C(=O)Nc1ccc(F)cc1`, the cytotoxicity call was “inactive”.

Turning to `C[C@@H]1CCCCO[C@H](CN(C)S(=O)(=O)c2cccs2)[C@@H](C)CN([C@@H](C)CO)C(=O)c2cc(NC(=O)c3ccccc3)ccc2O1`, the cytotoxicity call is “inactive”.

`C=C1CCC=C(C)CCC2C1CC2(C)C.O` (single isomer, unassigned; (-)) [(-)E-CARYOPHYLLENE hydrate ]: the cytotoxicity call was “inactive”.

As to `CCCC(=O)Nc1ccc2c(c1)OC[C@@H](C)N(Cc1ccc(-c3ccccn3)cc1)C[C@@H](C)[C@H](OC)CN(C)C2=O`, the cytotoxicity call is “inactive”.

As for `C[C@H]1CCCCO[C@H](CN(C)Cc2ccc(Cl)c(Cl)c2)[C@@H](C)CN([C@@H](C)CO)C(=O)c2cc(NC(=O)NC3CCCCC3)ccc2O1`, the cytotoxicity call is “inactive”.

With `NC(=O)c1nnn(Cc2ccccc2)c1N`, the cytotoxicity call was “inactive”.

In the case of `C[C@@H]1CN([C@H](C)CO)S(=O)(=O)c2ccc(C#Cc3ccc(F)cc3)cc2O[C@@H]1CN(C)C(=O)CN(C)C`, the cytotoxicity call was “inactive”.

On to `O=C(NC(Cc1cc(=O)[nH]c2ccccc12)C(=O)O)c1ccc(Cl)cc1` (stereo not given), for which the cytotoxicity call was “active”.

On to `O=C(C[C@@H]1C[C@@H]2c3cc(NC(=O)NC4CCCC4)ccc3O[C@@H]2[C@@H](CO)O1)NCCN1CCCCC1`, for which the cytotoxicity call was “inactive”.

As for `O=C([C@@H]1[C@@H](CO)[C@@H]2Cn3c(cccc3=O)[C@@H]2N1CC1CCCC1)N1CCOCC1`, the cytotoxicity call was “inactive”.

For `COC(=O)c1c2oc(c1C(=O)OC)C(=O)N(C)Cc1cn(nn1)C[C@@H](Cc1ccccc1)NC(=O)N[C@H](COC(=O)NCCCCCC(=O)NO)CC2`, the cytotoxicity call was “inactive”.

Regarding `COC(=O)[C@@H]1N2C(=O)[C@@H](N3CC4=C[C@@H](C5CC5)n5c(=O)n(C)c(=O)n5[C@@H]4[C@@H]3[C@@H](O)Cc3ccccc3)[C@H]2SC1(C)C`, the cytotoxicity call is “inactive”.

As for `COc1ccc(S(=O)(=O)N(C)C[C@H]2Oc3ccc(NS(=O)(=O)c4c(C)noc4C)cc3C(=O)N([C@H](C)CO)C[C@@H]2C)cc1`, the cytotoxicity call was “inactive”.

Turning to `C[C@@H]1CN([C@H](C)CO)C(=O)c2cc(NS(=O)(=O)c3ccc(F)cc3)ccc2O[C@@H]1CN(C)CC1CC1`, the cytotoxicity call is “inactive”.

With `C[C@@H]1CCCCO[C@H](CN(C)S(=O)(=O)c2cccs2)[C@H](C)CN([C@H](C)CO)C(=O)c2cc(NC(=O)NC3CCCCC3)ccc2O1`, the cytotoxicity call was “inactive”.

With `C[C@H](CO)N1C[C@H](C)[C@@H](CN(C)C(=O)Nc2cccc3ccccc23)OCc2cn(nn2)CCCC1=O`, the cytotoxicity call was “inactive”.

Regarding `C[C@H]1CN([C@@H](C)CO)C(=O)c2cc(NC(=O)Nc3ccc(C(F)(F)F)cc3)ccc2O[C@H]1CN(C)S(C)(=O)=O`, the cytotoxicity call was “inactive”.

Take `O=C(C[C@H]1CC[C@@H]2[C@H](COC[C@@H](O)CN2C(=O)c2ccccc2F)O1)N1CCN(c2ccccc2)CC1`: the cytotoxicity call was “inactive”.

In the case of `CCCNC(=O)C[C@@H]1CC[C@H]2[C@@H](COC[C@@H](O)CN2S(=O)(=O)c2ccc(Oc3ccccc3)cc2)O1`, the cytotoxicity call is “inactive”.

Consider `C[C@@H]1CCCCO[C@@H](CN(C)CC2CCCCC2)[C@H](C)CN([C@@H](C)CO)C(=O)c2cc(NC(=O)Nc3cccc4ccccc34)ccc2O1`, for which the cytotoxicity call is “active”.

On to `C[C@@H]1CCCCO[C@@H](CN(C)Cc2ccc(C(F)(F)F)cc2)[C@H](C)CN([C@@H](C)CO)C(=O)c2cc(NC(=O)Nc3ccc4c(c3)OCO4)ccc2O1`, for which the cytotoxicity call was “active”.

`CCOC(=O)c1cccc([C@@H]2CC(=O)N(C(=O)OCc3ccccc3)[C@@H]2C(=O)Nc2cccc3cccnc23)c1`: the cytotoxicity call is “inactive”.

For the compound `NC(=S)CS(=O)(=O)c1ccccn1`, the cytotoxicity call was “inactive”.
